PINK1 expr mod: changes PINK1 expression; 410,000 compounds, 0.2% hits; PINK1 immunofluorescence, high-content cytometry, 24 h; Potency, µM (highest dose often 76.6 µM), inactives show at the highest dose activation (PINK1 increase), most hits filed as activators; AID 624263; active = well fitted activation curve with a large enough effect; inconclusive = small, poorly fitted or top-dose-only effect; cell line not stated here; note: % of control where 0% means no effect; nearly all actives have a fitted effect of over 65% in size
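Readout is PINK1 immunofluorescence, quantified alongside mitochondrial, cell and nuclear markers by laser-scanning microplate cytometry. Cells from a stable line were exposed to compound titrations (5 concentrations) for 24 hours, with CCCP controls.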
MCF10A rereplic: inducers of DNA re-replication in MCF 10A breast cells; 350,000 compounds, 2.9% hits; Potency, µM (series often up to 46.1 µM), inactives show at the top dose activity, positive = re-replication, usual class: activators; MCF 10A DNA re-replication, Hoechst nuclear intensity, 48 h; note: % of control where 0% means no effect; nearly all actives have a fitted effect of over 50% in size
KB-3-1 tox: KB-3-1 parental cell cytotoxicity; KB-3-1 viability, CellTiter-Glo ATP luminescence, 72 h; Potency, µM (titrated, usually from 46.1 µM), usual class: cytotoxic; 400,000 compounds, 1.4% hits; AID 1347075; note: % is set by controls: 0 for no effect and ±100 for the full control effect; nearly all actives have a fitted effect of over 60% in size
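Cytotoxicity in the drug-sensitive parental line KB-3-1 was scored as loss of CellTiter-Glo luminescence following 72 h incubation with compound. Values come from curve fitting of normalized concentration-response data.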
ALOX12 inh: ALOX12 (human) lipoxygenase inhibition. P18054. purified 12hLO, xylenol orange hydroperoxide absorbance. Potency, µM (titrated, usually from 108 µM), inactives show top-dose activity change, negative = inhibition, most hits filed as inhibitors. 580,000 compounds, 1.1% hits; note: % is set by controls: 0 for no effect and ±100 for the full control effect
Target sequence (P18054 whole entry, looked up): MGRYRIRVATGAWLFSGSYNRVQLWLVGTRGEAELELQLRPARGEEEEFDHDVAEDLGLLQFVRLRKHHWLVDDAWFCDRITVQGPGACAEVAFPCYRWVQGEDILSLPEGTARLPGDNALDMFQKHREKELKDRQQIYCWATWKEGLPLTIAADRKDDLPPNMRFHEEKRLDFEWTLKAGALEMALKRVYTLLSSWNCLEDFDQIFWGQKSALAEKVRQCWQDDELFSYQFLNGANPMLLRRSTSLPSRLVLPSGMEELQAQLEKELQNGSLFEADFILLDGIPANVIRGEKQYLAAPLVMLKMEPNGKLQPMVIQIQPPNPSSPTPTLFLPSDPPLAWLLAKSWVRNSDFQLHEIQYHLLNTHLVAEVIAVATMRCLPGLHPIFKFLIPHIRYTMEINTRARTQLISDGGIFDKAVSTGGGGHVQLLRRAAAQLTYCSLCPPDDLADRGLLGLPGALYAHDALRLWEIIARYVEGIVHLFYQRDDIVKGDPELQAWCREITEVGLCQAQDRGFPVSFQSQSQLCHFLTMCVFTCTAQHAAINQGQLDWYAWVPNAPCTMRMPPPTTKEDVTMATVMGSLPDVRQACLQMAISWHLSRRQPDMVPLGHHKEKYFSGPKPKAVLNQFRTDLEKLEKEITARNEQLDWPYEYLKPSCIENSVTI
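Purified human 12hLO (150 nM final) in 25 mM Hepes, 0.01% Triton X-100, pH 7.0 was preincubated 15 min at room temperature with compound. Then 40 uM arachidonic acid was added, 30 min. Hydroperoxide was read by Fe-XO absorbance ratio 573/405 nm.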
KB-V1 MDR tox: kills drug-selected multidrug resistant KB-V1 cells; KB-V1 MDR cells viability, CellTiter-Glo, 72 h; Potency, µM (doses to about 46.1 µM), most hits filed as cytotoxic; 400,000 compounds, 3.4% hits; AID 1347076; note: % is set by controls: 0 for no effect and ±100 for the full control effect; nearly all actives have a fitted effect of over 60% in size
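Compound-treated KB-V1 multidrug-resistant cells, 72 h, 37 degrees C; viability by CellTiter-Glo. Fitted qHTS curves give the values.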
SW480 rereplic: inducers of DNA re-replication in SW480 colon cancer cells; SW480 DNA re-replication, Hoechst DNA content imaging, 48 h; Potency, µM (top dose mostly 46.1 µM), without a hit: top-dose re-replication activation, actives largely listed as activators; 340,000 compounds, 1.8% hits; note: % of control where 0% means no effect; nearly all actives have a fitted effect of over 55% in size
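Compounds, transferred as 23 nL by pin tool, were incubated with cells for 48 hr; DNA content per nucleus was then quantified by Hoechst staining and fluorescence plate imaging.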
* = called active by the depositor; [ ] = another dose, or the depositor's remark. Sampled rows, rich in hits. Any-hit rate of the full collection: about 5.8%. Unless noted, calls come from the whole dose curve; as a rule, active = well fitted curve in the direction sought with a large enough effect; inconclusive = small, poorly fitted or top-dose-only effect, or another doubt; inactive = no such curve, though single readings can be large; an effect the other way counts as inactive or inconclusive. Potency is the fitted concentration of half-maximal effect.

Screening CCOc1cccc(C(=O)NC(=S)Nc2ccc3c(c2)OCCO3)c1 returned PINK1 expr mod 1%, MCF10A rereplic 16%, KB-3-1 tox inactive, ALOX12 inh 16µM*, KB-V1 MDR tox inconclusive and SW480 rereplic 2%.
For CCN(CC)CCn1c(=N)n(CCO)c2ccccc21 the results were PINK1 expr mod -4%, MCF10A rereplic 7%, KB-3-1 tox inactive, ALOX12 inh -7%, KB-V1 MDR tox inactive and SW480 rereplic -5%.
Cc1ccc(N(CC(O)CN2CCCCC2)S(=O)(=O)c2ccc3ccccc3c2)cc1 (centres undefined) was read as ALOX12 inh -12%.
`CCn1c(CNC(C)c2ccc(Cl)c(Cl)c2)nc2cc(S(=O)(=O)N3CCOCC3)ccc21` (centres undefined) gave ALOX12 inh 47%.
For COc1ccc(-c2nc3c(c(=O)[nH]c(=O)n3Cc3ccccc3)n2C)cc1 the results were PINK1 expr mod 1%, MCF10A rereplic -1%, KB-3-1 tox inactive, ALOX12 inh 363%, KB-V1 MDR tox inactive and SW480 rereplic -7%.
For Cc1ccccc1OCCn1c(=O)sc2ccccc21 the results were PINK1 expr mod 6%, MCF10A rereplic 0%, KB-3-1 tox inactive, ALOX12 inh 0%, KB-V1 MDR tox inactive and SW480 rereplic 4%.
`Cc1cc(C)cc(-n2ncc3c(NCC4CCCO4)ncnc32)c1` (centres undefined) gave ALOX12 inh 34%.
Screening CCc1nnc(NC(=O)[C@@H](NS(=O)(=O)c2ccc3c(c2)OCCO3)C(C)C)s1 returned PINK1 expr mod -1%, MCF10A rereplic -26%, KB-3-1 tox inactive, ALOX12 inh 2%, KB-V1 MDR tox inactive and SW480 rereplic -2%.
COc1ccc(C2c3c(ncn(CCCN4CCOCC4)c3=N)Oc3ccc4ccccc4c32)cc1OC (centres undefined) was read as PINK1 expr mod -2%, MCF10A rereplic 14%, KB-3-1 tox inactive, ALOX12 inh 0%, KB-V1 MDR tox inactive and SW480 rereplic 18µM*.
CC(=O)c1cccc(NC(=O)c2n[nH]c(=O)c3ccccc23)c1 was read as ALOX12 inh -74%.
Cc1oc2c(O)c(O)ccc2c(=O)c1-c1cnn(-c2ccccc2)c1 was read as PINK1 expr mod 2%[38.3 µM], MCF10A rereplic 20%, KB-3-1 tox inactive, ALOX12 inh inconclusive, KB-V1 MDR tox 3.7µM* and SW480 rereplic inconclusive.
For CS(=O)(=O)Nc1cccc(C(=O)CC2(O)C(=O)Nc3ccc(Br)cc32)c1 (centres undefined) the results were PINK1 expr mod 6%, MCF10A rereplic 8.2µM*, KB-3-1 tox inactive, ALOX12 inh 0%, KB-V1 MDR tox inactive and SW480 rereplic inconclusive.
Cc1ccc(-c2nc(Cn3nnc(-c4ccccc4C)n3)cs2)cc1 was read as ALOX12 inh 9%.
Screening Cc1cc(=O)n(Cc2ccccc2)c(O)c1C#N returned PINK1 expr mod 2%, MCF10A rereplic -3%, KB-3-1 tox inactive, ALOX12 inh 18µM*, KB-V1 MDR tox inactive and SW480 rereplic -5%[9.22 µM].
O=c1c2c3nc4ccccc4nc3n(-c3ccc4c(c3)OCCO4)c2ncn1C1CCCC1 was read as PINK1 expr mod 3%, MCF10A rereplic 7.1µM*, KB-3-1 tox inconclusive, ALOX12 inh 29%, KB-V1 MDR tox inconclusive and SW480 rereplic 13µM*.
`C=C(C)CSc1cc(C)c(C#N)c2nc3ccccc3n12` gave PINK1 expr mod 21%, MCF10A rereplic 5.8µM*, KB-3-1 tox inactive, ALOX12 inh inconclusive, KB-V1 MDR tox inactive and SW480 rereplic inconclusive.
Screening O=S(=O)(Nc1ccccc1N1CCCCC1)c1ccc(Cl)s1 returned PINK1 expr mod -2%, MCF10A rereplic 3%, KB-3-1 tox 13µM*, ALOX12 inh 0%[57.4 µM], KB-V1 MDR tox inactive and SW480 rereplic -1%.
For CC1(C)CC2CC(C)(CN2S(=O)(=O)c2ccc(C(=O)Nc3ccc(S(=O)(=O)N4CCOCC4)cc3)cc2)C1 (centres undefined) the results were PINK1 expr mod 1%, MCF10A rereplic -3%, KB-3-1 tox inconclusive, ALOX12 inh -16%, KB-V1 MDR tox inconclusive and SW480 rereplic -11%.
`CCOC(=O)c1c(S(=O)(=O)N2CCOCC2)nn(CC)c1C` gave ALOX12 inh -7%.
Screening CC1CN(c2ccccc2)NC1=O (centres undefined) returned PINK1 expr mod 2%, MCF10A rereplic 0%, KB-3-1 tox inactive, ALOX12 inh 28µM*, KB-V1 MDR tox inactive and SW480 rereplic 4%.
CC(C)CC(=O)N1CCN(S(=O)(=O)c2ccc3ccccc3c2)CC1 was read as PINK1 expr mod -3%, MCF10A rereplic 6%, KB-3-1 tox inconclusive, ALOX12 inh 0%, KB-V1 MDR tox 7.3µM* and SW480 rereplic 4%.
For Cc1ccc(C(=O)NCC(=O)N(C)CC(=O)Nc2ccccc2Br)s1 the results were PINK1 expr mod -1%, MCF10A rereplic -2%, KB-3-1 tox inactive, ALOX12 inh 247%, KB-V1 MDR tox 21µM* and SW480 rereplic -4%.
`O=C(/C=C/c1cccnc1)c1cc(F)ccc1O` gave PINK1 expr mod 1%, MCF10A rereplic 3%, KB-3-1 tox inactive, ALOX12 inh -15%, KB-V1 MDR tox inactive and SW480 rereplic -16%.
For COc1ccc(C(CC(=O)Nc2cccc(F)c2)N2Cc3ccccc3C2=O)cc1OC (centres undefined) the results were ALOX12 inh 2%.
For O=C1NC(c2cccc3ccccc23)Nc2ccccc21 (centres undefined) the results were PINK1 expr mod 7%, MCF10A rereplic 0.92µM*, KB-3-1 tox 0.41µM*, ALOX12 inh inconclusive, KB-V1 MDR tox 0.65µM* and SW480 rereplic inconclusive.
CC1(C)N=C(N)N=C(N)N1CCCCc1ccccc1 was read as PINK1 expr mod -1%, MCF10A rereplic 18%, KB-3-1 tox 1.5µM*, ALOX12 inh -10%, KB-V1 MDR tox inactive and SW480 rereplic -9%.
Clc1ccc(-n2nnc(-c3nccs3)n2)cc1Cl was read as PINK1 expr mod 1%, MCF10A rereplic 11%, KB-3-1 tox inactive, ALOX12 inh 5.6µM*, KB-V1 MDR tox inconclusive and SW480 rereplic 0%.
`CCOCCCN(C(=O)c1ccco1)C(C(=O)NC1CCCC1)c1cccc(OC)c1OC` (centres undefined) gave PINK1 expr mod 0%, MCF10A rereplic -5%, KB-3-1 tox inactive, ALOX12 inh -12%, KB-V1 MDR tox 16µM* and SW480 rereplic inconclusive.
For CN1CCN(c2ccc(NC(=O)c3ccccc3F)nc2)CC1 the results were ALOX12 inh -3%.
For CCOC(=O)c1ccc(NC(=O)c2cc[n+]([O-])cc2)cc1 the results were ALOX12 inh 9%.
